# Laboratory results as given in PubChem BioAssay (NCATS).
# Results filed as inconclusive are left out. A call without a number means that no potency is given here. The source made the active and inactive calls. The call rests on the fitted dose curve; in most records, active means well fitted curve in the direction sought with a large enough effect; inconclusive means small, poorly fitted or top-dose-only effect, or another doubt; inactive means no such curve, though single readings can be large; an effect the other way counts as inactive or inconclusive.
# Assays:
# [1] = Primary qHTS for inhibitors of nuclear receptor binding SET domain protein 2 (NSD2) in an isogenic RCH-ACV NSD2 p.E1099K mutant (9B) (AID 1645876); further: nearly all actives have a fitted effect of over 70% in size; further: potency means the concentration at half of the fitted maximal effect
# [2] = Primary qHTS for inhibitors of nuclear receptor binding SET domain protein 2 (NSD2) in an RCH-ACV wild type WT cells (2C) (AID 1645877); further: nearly all actives have a fitted effect of over 70% in size; further: potency means the concentration at half of the fitted maximal effect
# [3] = molecular target: Rap guanine nucleotide exchange factor 3 (Homo sapiens) (UniProt O95398); assay: Confirmatory qHTS for antagonist of cAMP-regulated guanine nucleotide exchange factor 3 (EPAC1) (AID 1645880); further: nearly all actives have a fitted effect of over 55% in size
# Chain of Rap guanine nucleotide exchange factor 3 (Homo sapiens) (O95398 whole entry, looked up): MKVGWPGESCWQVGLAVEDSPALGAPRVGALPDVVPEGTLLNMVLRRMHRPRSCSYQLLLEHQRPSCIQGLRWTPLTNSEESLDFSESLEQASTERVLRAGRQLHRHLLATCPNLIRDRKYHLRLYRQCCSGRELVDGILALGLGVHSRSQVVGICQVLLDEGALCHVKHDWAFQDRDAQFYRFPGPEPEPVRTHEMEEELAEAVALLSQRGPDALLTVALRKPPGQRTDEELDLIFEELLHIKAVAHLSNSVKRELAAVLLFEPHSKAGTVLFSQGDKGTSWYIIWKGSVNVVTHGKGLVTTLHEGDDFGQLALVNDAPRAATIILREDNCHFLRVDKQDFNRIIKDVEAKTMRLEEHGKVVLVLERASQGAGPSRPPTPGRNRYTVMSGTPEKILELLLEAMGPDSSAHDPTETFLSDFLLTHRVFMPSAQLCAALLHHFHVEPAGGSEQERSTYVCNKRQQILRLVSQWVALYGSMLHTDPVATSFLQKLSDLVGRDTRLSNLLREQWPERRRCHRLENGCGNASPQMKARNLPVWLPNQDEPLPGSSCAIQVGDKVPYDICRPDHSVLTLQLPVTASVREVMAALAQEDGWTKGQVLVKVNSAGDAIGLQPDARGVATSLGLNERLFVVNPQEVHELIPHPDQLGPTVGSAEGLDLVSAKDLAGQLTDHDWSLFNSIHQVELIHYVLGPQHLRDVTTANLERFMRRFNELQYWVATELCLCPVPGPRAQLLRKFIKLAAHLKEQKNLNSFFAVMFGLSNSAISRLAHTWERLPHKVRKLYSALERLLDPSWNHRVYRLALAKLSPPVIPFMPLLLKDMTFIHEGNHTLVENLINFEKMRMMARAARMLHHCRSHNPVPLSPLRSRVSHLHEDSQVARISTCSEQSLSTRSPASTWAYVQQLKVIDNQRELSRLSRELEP
# In short: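 Nucleotide exchange uses 100 nM EPAC1, 250 nM RAP1B-BODIPY-GDP and 50 uM GDP, with compounds in a concentration-titration series. After 5 min at room temperature, fluorescence (480 nm ex/540 nm em) is read every 5 min for 30 min. Data are normalized to control ATA and DMSO.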
# [4] = molecular target: Rap guanine nucleotide exchange factor 3 (Homo sapiens) (UniProt O95398); assay: Confirmatory qHTS for agonist of cAMP-regulated guanine nucleotide exchange factor 3 (EPAC1) (AID 1645881);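 further: EPAC1 catalysed release of BODIPY-GDP from Rap1B seen as fluorescence loss; nearly all actives have a fitted effect of over 75% in size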
# [5] = molecular target: Rap guanine nucleotide exchange factor 4 (Homo sapiens) (UniProt Q8WZA2); assay: Confirmatory qHTS for antagonist of cAMP-regulated guanine nucleotide exchange factor 4 (EPAC2) (AID 1645885); further: potency means the concentration at half of the fitted maximal effect; nearly all actives have a fitted effect of over 25% in size
# Chain of Rap guanine nucleotide exchange factor 4 (Homo sapiens) (Q8WZA2 whole entry, looked up): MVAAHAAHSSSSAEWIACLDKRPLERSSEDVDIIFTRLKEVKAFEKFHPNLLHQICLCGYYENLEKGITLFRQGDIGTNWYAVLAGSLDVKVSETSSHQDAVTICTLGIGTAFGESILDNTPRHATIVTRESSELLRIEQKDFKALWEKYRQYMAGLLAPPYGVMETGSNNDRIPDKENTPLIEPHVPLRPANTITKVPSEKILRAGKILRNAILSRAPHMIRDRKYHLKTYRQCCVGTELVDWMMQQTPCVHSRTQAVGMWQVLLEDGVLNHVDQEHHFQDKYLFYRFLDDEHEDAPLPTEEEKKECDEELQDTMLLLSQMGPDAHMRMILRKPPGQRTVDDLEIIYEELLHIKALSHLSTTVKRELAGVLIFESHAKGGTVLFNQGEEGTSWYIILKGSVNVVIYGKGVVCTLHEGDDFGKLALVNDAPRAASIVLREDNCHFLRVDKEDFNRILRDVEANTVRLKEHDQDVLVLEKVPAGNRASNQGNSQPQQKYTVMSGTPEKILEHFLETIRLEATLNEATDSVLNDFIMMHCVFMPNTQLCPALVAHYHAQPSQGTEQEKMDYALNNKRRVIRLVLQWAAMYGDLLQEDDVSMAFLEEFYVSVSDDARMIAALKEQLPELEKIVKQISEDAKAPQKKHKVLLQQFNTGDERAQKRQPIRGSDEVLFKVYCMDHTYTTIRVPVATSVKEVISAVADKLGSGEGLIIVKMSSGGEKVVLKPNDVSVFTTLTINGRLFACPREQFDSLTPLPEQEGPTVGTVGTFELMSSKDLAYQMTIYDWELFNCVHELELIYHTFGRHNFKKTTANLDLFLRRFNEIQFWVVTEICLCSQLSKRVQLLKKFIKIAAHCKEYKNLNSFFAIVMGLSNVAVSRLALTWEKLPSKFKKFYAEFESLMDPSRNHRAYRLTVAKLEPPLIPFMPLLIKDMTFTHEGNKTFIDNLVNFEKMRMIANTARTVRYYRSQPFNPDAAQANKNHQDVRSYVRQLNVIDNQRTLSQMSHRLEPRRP
# [6] = molecular target: Catechol O-methyltransferase (Homo sapiens) (UniProt P21964); assay: Confirmatory Screen for Target Class Profiling of Small Molecule Inhibitors of Methyltransferases (AID 1745852); settings: MTase-Glo luminescence, SAH detection, recombinant enzyme; measured here: COMT max response; stronger effect = lower value
# Chain of Catechol O-methyltransferase (Homo sapiens) (P21964 whole entry, looked up): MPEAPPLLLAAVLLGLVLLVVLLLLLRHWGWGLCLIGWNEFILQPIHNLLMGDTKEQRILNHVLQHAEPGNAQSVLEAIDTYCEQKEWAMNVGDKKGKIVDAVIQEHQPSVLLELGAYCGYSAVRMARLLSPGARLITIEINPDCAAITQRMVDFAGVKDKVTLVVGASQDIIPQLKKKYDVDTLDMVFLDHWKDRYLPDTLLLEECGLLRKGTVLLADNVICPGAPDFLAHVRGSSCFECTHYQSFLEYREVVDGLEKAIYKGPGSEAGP
# [7] = molecular target: Guanidinoacetate N-methyltransferase (Homo sapiens) (UniProt Q14353); assay: as above; settings: MTase-Glo luminescence, SAH detection, recombinant enzyme; activity change, negative = inhibition: at 57.3 µM (top of the series) unless noted
# [8] = molecular target: Nicotinamide N-methyltransferase (Homo sapiens) (UniProt P40261); assay: as above; settings: MTase-Glo luminescence, SAH detection, recombinant enzyme; measured here: NNMT max response; stronger effect = lower value
# Chain of Nicotinamide N-methyltransferase (Homo sapiens) (P40261 whole entry, looked up): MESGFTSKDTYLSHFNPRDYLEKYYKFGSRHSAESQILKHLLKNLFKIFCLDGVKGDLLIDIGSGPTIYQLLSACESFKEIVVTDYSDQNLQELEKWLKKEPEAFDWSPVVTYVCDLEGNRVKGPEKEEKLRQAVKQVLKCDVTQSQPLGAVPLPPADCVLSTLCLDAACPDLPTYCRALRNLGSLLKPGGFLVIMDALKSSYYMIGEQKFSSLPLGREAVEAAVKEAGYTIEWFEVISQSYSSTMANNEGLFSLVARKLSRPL
# [9] = molecular target: Phenylethanolamine N-methyltransferase (Homo sapiens) (UniProt P11086); assay: as above; settings: MTase-Glo luminescence, SAH detection, recombinant enzyme; measured here: PNMT max response; stronger effect = lower value
# Chain of Phenylethanolamine N-methyltransferase (Homo sapiens) (P11086 whole entry, looked up): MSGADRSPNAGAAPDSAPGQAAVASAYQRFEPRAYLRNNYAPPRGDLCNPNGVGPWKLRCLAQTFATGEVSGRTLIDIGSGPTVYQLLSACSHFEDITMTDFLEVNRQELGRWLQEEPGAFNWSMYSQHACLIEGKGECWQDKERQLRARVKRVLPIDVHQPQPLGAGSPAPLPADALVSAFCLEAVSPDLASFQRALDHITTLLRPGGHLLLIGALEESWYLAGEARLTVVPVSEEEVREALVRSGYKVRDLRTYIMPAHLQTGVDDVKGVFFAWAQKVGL
# [10] = NCATS anti-infectives library activity on HEK293 viability as a counter-qHTS vs the C. elegans viability qHTS (AID 1745854)
# In short: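 HEK293 cells, 1500 per well, exposed 24 hr at 37C in 5% CO2 to compounds in a 1:5 titration, up to 41.7 uM final. Viability read as CellTiter-Glo luminescence after 10 min at room temperature.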
# [11] = molecular target: Rap guanine nucleotide exchange factor 4 (Homo sapiens) (UniProt Q8WZA2); assay: Confirmatory qHTS for agonist of cAMP-regulated guanine nucleotide exchange factor 4 (EPAC2) (AID 1645884);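 further: nucleotide exchange releases bodipy-GDP from Rap1 and this lowers its fluorescence; nearly all actives have a fitted effect of over 65% in size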
smiles,measurement,setting,value
COC1CC(O[C@H]2CC[C@]3(C=O)C4CC[C@]5(C)[C@@H](C6=CC(=O)OC6)CC[C@]5(O)[C@@H]4CC[C@]3(O)C2)OC(C)C1O[C@@H]1O[C@H](CO)[C@@H](O)[C@H](O)[C@H]1O (stereo partly drawn),Potency,[1],54.1 nM (active)
same,Potency,[2],85.8 nM (active)
C[C@@H]1C(=O)O[C@H]2[C@H](O)[C@@]34[C@@H]5OC(=O)[C@@]3(O[C@@H]3OC(=O)[C@@H](O)[C@@]34[C@H](C(C)(C)C)[C@H]5O)[C@@]12O,Potency,[1],inactive
same,Potency,[2],inactive
C[C@@]1(C(=O)O)CC[C@]2(C)CC[C@]3(C)C4=CC(=O)c5cc(O)c(O)cc5[C@]4(C)CC[C@@]3(C)[C@@H]2C1,Potency,[1],inactive
same,Potency,[2],inactive
C=C1[C@@H]2CC[C@@]3(C)[C@H](c4ccoc4)OC(=O)C[C@]13O[C@H]1CC(=O)C(C)(C)[C@H](C(OC(C)=O)C(=O)OC)[C@]12C (stereo partly drawn),Potency,[1],inactive
same,Potency,[2],inactive
CC(C)C1(OO)C=C2C(=O)CC3C(C)(C(=O)O)CCCC3(C)C2CC1 (stereo not drawn),Potency,[1],inactive
same,Potency,[2],inactive
CCN1C[C@]2(COC)[C@H](O)C[C@H](OC)[C@]34[C@@H]5C[C@]6(O)[C@H](OC(=O)c7ccccc7)[C@@H]5[C@@](O)([C@H]([C@H](OC)[C@H]23)[C@@H]14)[C@@H](O)[C@@H]6OC,Potency,[1],inactive
same,Potency,[2],inactive
O=C1CN=C(c2ccccc2)c2cc(Cl)ccc2N1CC1CC1,outcome,[3],inactive
same,Potency,[4],inactive
same,Potency,[5],55500 nM (active)
CN[C@H]1[C@H](O)[C@H](O[C@@H]2[C@@H](O)[C@H](O[C@H]3O[C@H]([C@H](C)O)[C@@H](O)[C@H](O)[C@H]3N)[C@@H](N)C[C@H]2N)OC[C@@]1(C)O,Potency,[1],inactive
same,Potency,[2],inactive
C[C@]12CC[C@H]3[C@@H]([C@H](O)CC4=CC(=O)CC[C@@]43C)[C@@H]1CC[C@@H]2O,Potency,[1],inactive
same,Potency,[2],inactive
CCCN1CCO[C@H]2c3cc(O)ccc3OC[C@@H]21,Potency,[1],inactive
same,Potency,[2],inactive
C[C@H]1O[C@@H](O[C@H]2C[C@@H](O)[C@]3(CO)C4C(CC[C@]3(O)C2)[C@@]2(O)CC[C@H](C3=CC(=O)OC3)[C@@]2(C)C[C@H]4O)[C@@H](O)[C@@H](O)[C@H]1O (stereo partly drawn),Potency,[1],153 nM (active)
same,Potency,[2],383 nM (active)
COC1C(O)C(C)OC(OC2C(CO)O[C@@H](O[C@@H]3CC4CCC5C(CC[C@]6(C)[C@@H](C7=CC(=O)OC7)CC[C@]56O)[C@@]4(C)[C@H](O)C3)C(O)C2O)C1O (stereo partly drawn),Potency,[1],430 nM (active)
same,Potency,[2],483 nM (active)
COC1C(O)C(OC2CCC3(C=O)C(CCC4C3CCC3(C)C(C5=CC(=O)OC5)CCC43O)C2)OC(C)C1OC1OC(CO)C(O)C(O)C1O (stereo not drawn),Potency,[1],171 nM (active)
same,Potency,[2],342 nM (active)
COC(=O)[C@@]12C(=O)C(C)C(=O)[C@]1(C)C(C)=C[C@H]1[C@]3(C=O)CC[C@H](OC(C)=O)C(C)(C)[C@H]3CC[C@@]12C (stereo partly drawn),Potency,[1],inactive
same,Potency,[2],inactive
C[C@@H]1[C@@H]2Cc3ccc(O)cc3[C@@]1(C)CCN2CC1CC1,activity,[6],7.89%
same,"activity change, negative = inhibition",[7],6.66%
same,activity,[8],-1.08%
same,activity,[9],4.55%
COc1cc(C(=O)O[C@H]2[C@@H]3C=CO[C@@H](O[C@@H]4O[C@H](CO)[C@@H](O)[C@H](O)[C@H]4O)[C@@H]3[C@@]3(CO)O[C@@H]23)ccc1O,Potency,[1],inactive
same,Potency,[2],inactive
same,activity,[6],-83.5%
same,"activity change, negative = inhibition",[7],-1.53% [at 29.8 µM]
same,activity,[8],-4.95%
same,activity,[9],-3.91%
same,outcome,[10],inactive
C[C@@]12C[C@@H](c3ccoc3)OC(=O)C1CC[C@]1(C)[C@H]2[C@H]2C=C[C@]1(O)C(=O)O2 (stereo partly drawn),Potency,[1],inactive
same,Potency,[2],inactive
C=C[C@H]1CN2CC[C@H]1C[C@@H]2[C@@H](O)c1ccnc2ccccc12,Potency,[1],inactive
same,Potency,[2],inactive
COC1CC(OC2CCC3(C)C(=CCC4C3CCC3(C)C(C(C)OC5OC(COC6OC(CO)C(O)C(O)C6O)C(O)C(O)C5O)CCC43O)C2)OC(C)C1OC1OC(C)C(O)C(OC)C1O (stereo not drawn),outcome,[1],inactive [at 9.23 µM]
same,"activity change, negative = cell killing",[2],0.676% [at 9.23 µM] (inactive)
CN1C(=O)c2ccccc2NC(=O)[C@]12O[C@@H]2c1ccccc1,Potency,[1],inactive
same,Potency,[2],inactive
CC(=O)O[C@H]1C[C@@H](OC(C)=O)C(C)(C)C2C[C@@H](O)[C@]3(C)C(CC[C@@]4(C)[C@H](C5=CC(=O)OC5O)C[C@H]5O[C@]543)[C@]21C (stereo partly drawn),Potency,[1],inactive
same,Potency,[2],inactive
CC(CCc1ccc(O)cc1)O[C@@H]1O[C@H](CO[C@H]2OC[C@](O)(CO)[C@H]2O)[C@@H](O)[C@H](O)[C@H]1O (stereo partly drawn),Potency,[1],inactive
same,Potency,[2],inactive
O=C(O)c1ccnc2cc(C(OCCN3CCCCC3)c3ccccc3Cl)[nH]c12 (stereo not drawn),Potency,[1],inactive
same,Potency,[2],inactive
same,outcome,[10],inactive
CN1C(=O)c2ccccc2NC(=O)C1Cc1ccccc1 (stereo not drawn),Potency,[1],inactive
same,Potency,[2],inactive
COC1=CC(=O)O[C@@H](CCc2ccccc2)C1,Potency,[1],inactive
same,Potency,[2],inactive
C1=C2CCCN[C@H]2[C@@H]2C[C@H]1[C@H]1CCCCN1C2,Potency,[1],inactive
same,Potency,[2],inactive
same,outcome,[10],inactive
CN1CCCC1CCOC(c1cc2nccc(C(=O)O)c2[nH]1)c1ccccc1Cl (stereo not drawn),Potency,[1],inactive
same,Potency,[2],inactive
same,outcome,[10],inactive
N#C[C@@H](O[C@@H]1O[C@H](CO[C@@H]2O[C@H](CO)[C@@H](O)[C@H](O)[C@H]2O)[C@@H](O)[C@H](O)[C@H]1O)c1ccccc1,Potency,[1],inactive
same,Potency,[2],inactive
CCCCCc1cc(O)c2c(c1)OC(C)(C)[C@@H]1CCC(C)=C[C@@H]21,Potency,[4],inactive
same,Potency,[11],inactive
COC1=CC(=O)O[C@@H](/C=C/c2ccccc2)C1,Potency,[1],inactive
same,Potency,[2],inactive
CC(C)=C1CC[C@]23CO[C@H](C2)[C@@](O)(C(=O)O)CCC13 (stereo partly drawn),Potency,[1],inactive
same,Potency,[2],inactive
